Test results as given in PubChem BioAssay AID813 (Sanford-Burnham Center for Chemical Genomics, 2007).
The campaign covered roughly 64,000 compounds. Fewer than 10 were called active. These entries were drawn from the full list. Values without a mark were called inactive.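 How the source made its calls: active means activation factor of at least 2 at 20 µM, relative to controls; inactive means the rest.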

molecular target: Alkaline phosphatase, tissue-nonspecific isozyme (Homo sapiens) (UniProt P05186); test: human TNAP enzyme activators, primary screen, biochemical, luminescent, intermediate phosphate acceptor level (AID 813); details: purified TNAP, CDP-star luminescence, 100 mM DEA, 30 min; at 20 µM; hits give high values; scale: 0 levamisole-inhibited, 1 vehicle-only enzyme
Sequence (P05186 whole entry, looked up): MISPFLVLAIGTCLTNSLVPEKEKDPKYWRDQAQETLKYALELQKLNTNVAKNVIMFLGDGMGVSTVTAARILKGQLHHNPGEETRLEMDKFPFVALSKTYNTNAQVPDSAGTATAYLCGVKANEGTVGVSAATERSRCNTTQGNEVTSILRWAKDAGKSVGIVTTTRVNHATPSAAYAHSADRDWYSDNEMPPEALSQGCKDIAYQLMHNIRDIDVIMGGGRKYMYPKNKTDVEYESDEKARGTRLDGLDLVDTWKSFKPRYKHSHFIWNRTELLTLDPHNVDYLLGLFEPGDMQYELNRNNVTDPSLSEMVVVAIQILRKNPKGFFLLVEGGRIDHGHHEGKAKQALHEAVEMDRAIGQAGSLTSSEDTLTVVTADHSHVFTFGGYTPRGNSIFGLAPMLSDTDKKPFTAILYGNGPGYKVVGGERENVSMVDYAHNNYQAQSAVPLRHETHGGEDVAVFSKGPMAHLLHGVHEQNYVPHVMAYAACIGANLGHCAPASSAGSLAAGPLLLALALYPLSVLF

Row | Structure (SMILES) | activation factor
1 | CC(CN1CCCCC1)OC(=O)c1ccccc1Cl (stereo unspecified) | 1
2 | COc1ccc(C2C(C#N)=C(N)Oc3cc(N)ccc32)cc1OC (stereo unspecified) | 1
3 | CCOc1ccc(CCNC(=O)C(CC)n2nc(C)n3c(cc4sccc43)c2=O)cc1OCC (stereo unspecified) | 1
4 | Cn1c(=NC(=O)c2ccco2)sc2cccc(F)c21 | 0.9
5 | O=C1C(C=NCC2CCCO2)=C(O)c2ccccc21 (stereo unspecified) | 1
6 | O=C(O)CC(c1ccccc1)n1cnnn1 (stereo unspecified) | 1
7 | Cc1ccc(S(=O)(=O)NCCN2CCOCC2)cc1C | 1
8 | COc1ccc(-n2c(SCC(=O)Nc3ccc4c(c3)OCO4)nnc2C(C)N2CCCCC2)cc1 (stereo unspecified) | 1
9 | C=CCn1c(SCC(=O)NC23CC4CC(CC(C4)C2)C3)nc(O)cc1=O | 0.9
10 | CCCn1c(SCC(N)=O)nnc1C(C)C | 0.9
11 | CCOC(=O)n1c(SCC(=O)N(CC)CC)nc2ccccc21 | 0.9
12 | CCN(CC)S(=O)(=O)c1cccc(C(=O)NCC(=O)OCC(=O)NCc2ccccc2)c1 | 0.9
13 | Cc1cc2cc(CNC(=O)c3ccc(S(=O)(=O)N4CCOCC4)cc3)ccc2[nH]1 | 1
14 | Cc1c(-c2nn(C)c(=O)c3ccccc23)oc2ccc(F)cc2c1=O | 1
15 | O=C(CSc1nnc(-c2cccs2)n1Cc1ccco1)c1ccc2c(c1)OCO2 | 0.9
16 | O=C1CN(C(=O)COC(=O)C2CC(=O)N(Cc3ccco3)C2)c2ccccc2N1 (stereo unspecified) | 0.9
17 | COc1ccc(CCn2nnnc2C(c2ccccc2)N2CCN(C)CC2)cc1OC (stereo unspecified) | 1
18 | Nc1nonc1C(=O)NCCc1ccccc1 | 0.9
19 | CC(=NCc1ccco1)C1=C(O)c2ccccc2C1=O | 0.9
20 | CC(=O)N1CCN(CCN=CC2=C(O)CC(C)(C)CC2=O)CC1 | 0.9
21 | O=C(C1CCCO1)N(Cc1ccccc1)c1ccccc1 (stereo unspecified) | 0.9
22 | CC(=O)N(CC1CCCO1)C1(C(=O)NC2CCCC2)CCCCC1 (stereo unspecified) | 1
23 | COc1cccc(N2CC(C(=O)Nc3c(C)cccc3C)CC2=O)c1 (stereo unspecified) | 1
24 | CCc1c(C)c2c(C)[nH]nc2oc1=O | 0.8

Row | Structure (SMILES) | activation factor
25 | Cc1nn(C)c(C)c1S(=O)(=O)N1CCc2ccccc21 | 1
26 | COc1ccc(S(=O)(=O)N2CCN(c3ncnc4c(-c5ccccc5)nsc34)CC2)cc1 | 0.9
27 | Cc1ccc(O)c(NC(=O)COc2cc(C)ccc2C)c1 | 0.9
28 | CCCCOc1ccc(C(=O)NCc2ccco2)cc1 | 0.9
29 | Cc1cc(N2C(=O)C(=O)/C(=C(/O)c3ccccc3)C2c2cccc(Br)c2)no1 (stereo unspecified) | 1
30 | Cc1c2cn[nH]c(=O)c2c(C)n1Cc1ccc(F)cc1 | 0.9
31 | Cc1cc(C)cc(N(CC(=O)Nc2c(C)n(C)n(-c3ccccc3)c2=O)S(C)(=O)=O)c1 | 0.9
32 | COc1ccccc1-n1c(CNC(=O)c2ccccc2)nnc1SCC(=O)Nc1nnc(C)s1 | 1
33 | CCC1=[N+]([O-])C(C)(/C(C)=N\O)N(O)C1(C)C (stereo unspecified) | 1
34 | O=C1c2ccccc2C(O)N1Cc1ccccc1 (stereo unspecified) | 1
35 | CCOc1cc(S(=O)(=O)NC2CC(C)(C)NC(C)(C)C2)ccc1F | 0.9
36 | COc1cccc(N(C(=O)c2ccn[nH]2)C2(C(=O)Nc3c(C)cccc3C)CCCCC2)c1 | 2.8 (active)
37 | CC1CN(C(=O)CN2C(=O)NC(C)(c3ccccc3)C2=O)CC(C)O1 (stereo unspecified) | 0.9
38 | COc1ccc2occ(C(=O)c3ccc(N=C(C)N(C)C)cc3)c2c1 | 0.9
39 | O=c1cccc(-c2ccc(Br)cc2)o1 | 0.9
40 | CCOC(=O)c1c(N)c(C#N)nn1-c1ccccc1C(=O)OC | 0.8
41 | O=C(Cn1[nH]c(=O)c2ccccc2c1=O)Nc1cccc(-c2nnc3n2CCCCC3)c1 | 0.9
42 | O=C(CSC1=Nc2ccccc2C2=NC(c3ccccc3)C(=O)N12)NCC1CCCO1 (stereo unspecified) | 0.9
43 | CC1CCN(c2nc3c(c(=O)[nH]c(=O)n3C)n2CCCc2ccccc2)CC1 | 1
44 | COc1ccc(C(=O)N(CCN2CCOCC2)CC(=O)NC2CCCC2)cc1OC | 0.9
45 | Cc1cccc(N2CC(C)Cn3c2nc2c3c(=O)n(CC(=O)OCc3ccccc3)c(=O)n2C)c1 (stereo unspecified) | 0.9
46 | OCCCN1c2ccccc2Nc2nnc(-c3ccccc3)cc21 | 4.3 (active)
47 | O=C(CC1(O)C(=O)N(CN2CCOCC2)c2ccccc21)c1ccccc1 (stereo unspecified) | 0.9
48 | CC(=O)N1CCc2cc(S(=O)(=O)Nc3ccccc3N3CCN(C)CC3)ccc21 | 1

Row | Structure (SMILES) | activation factor
49 | O=C(O)c1cc(S(=O)(=O)N2CCCCCC2)c(Cl)cc1Cl | 1
50 | Cc1ccc(C)n1-c1ccncc1 | 0.9
51 | CCOc1cccc(-n2nnnc2-c2ccc(OC)cc2)c1 | 0.8
52 | CCCCNC(=O)CSc1nnc(-c2ccco2)n1C | 1
53 | COc1cccc(N2C(=O)CC(N3CCN(S(=O)(=O)c4ccccc4)CC3)C2=O)c1 (stereo unspecified) | 1
54 | Cc1cccc(N)c1SC1CCCCC1O (stereo unspecified) | 0.9
55 | CC(C)(CNCC(O)c1ccccc1)N1CCOCC1 (stereo unspecified) | 0.9
56 | CCOC(=O)CSc1nc2c(c(=O)n(Cc3ccccc3Cl)c(=O)n2C)n1C | 0.9
57 | COc1ccc(C2C3=C(OC(C)=O)c4ccccc4C3=Nc3c2c(=O)n(C)c(=O)n3C)cc1 (stereo unspecified) | 0.8
58 | O=C(CN1CCN(c2ccc(F)cc2)CC1)Nc1cccc(C(F)(F)F)c1 | 0.9
59 | CC1(C)CC(=O)C2=C(C1)NCN(CCCN1CCOCC1)C2 | 0.9
60 | O=C(Nc1ccon1)c1sc2ccccc2c1Cl | 1
61 | CC(=O)N=c1ncn(CC(COC(C)=O)OC(C)=O)c2nc[nH]c12 (stereo unspecified) | 0.9
62 | Cc1cc(N2CCCC2=O)cc(C)c1S(N)(=O)=O | 0.9
63 | CCc1nc2oc3ccccc3c(=O)c2c(=O)n1Cc1ccc(OC)cc1 | 0.9
64 | CCOC(=O)Cn1c(N)c(C(=O)OC)sc1=S | 0.9
65 | Cc1ccc(S(=O)(=O)N2CCC(C(=O)OCC(=O)N3CC(=O)Nc4ccccc43)CC2)cc1 | 0.9
66 | NC(=O)c1ccsc1NC(=O)c1ccco1 | 0.8
67 | CCn1cc(C(=O)N2CCN(Cc3ccc4c(c3)OCO4)CC2)c2cc(OC)c(OC)cc2c1=O | 0.9
68 | O=C(CCCOc1ccccc1)Nc1cccc(C(=O)O)c1 | 1
69 | COC(=O)c1cc(NC2c3ccccc3C(=O)N2c2ccc(Cl)cn2)cc(C(=O)OC)c1 (stereo unspecified) | 0.9
70 | Cc1oc(CC(C)C)c(CN2CCCC2)c1C(=O)O | 0.9
71 | CSc1cccc(NC(=O)C2CCCN2S(=O)(=O)c2ccc3c(c2)CCC(=O)N3)c1 (stereo unspecified) | 0.9
